# Measured values from PubChem BioAssay (NCATS).
# Records with an inconclusive call do not appear. Where a call stands in place of a potency, no number is given. Calls of active or inactive are those of the source. The call rests on the fitted dose curve; in most records, active means well fitted inhibition curve with a large enough effect; inconclusive means small, poorly fitted or top-dose-only effect; inactive means no such curve, though single readings can be large or run the other way.
# Key:
# [1] = test system: Zika virus NS2B-NS3 protease (unlinked complex); experiment: Primary screen GU Rhodamine qHTS for Zika virus inhibitors: Unlinked NS2B-NS3 protease assay (AID 1347159); further: nearly all actives have a fitted effect of over 60% in size
# How it was run: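 Unlinked NS2B/NS3, 25 nM; Rhod110 peptide, 1.5 microM; compounds, up to 114 microM. Reaction run 15 min at RT in 10 mM Tris-HCl pH 8.0, 0.01% Tween 20; kinetic fluorescence change fitted with a 4-parameter Hill model.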
# [2] = test system: Zika virus NS2B-NS3 protease (linked construct); experiment: Primary screen NINDS Rhodamine qHTS for Zika virus inhibitors (AID 1347160); further: nearly all actives have a fitted effect of over 55% in size
# How it was run: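 Single-chain NS2B-NS3 protease, 25 nM, pH 8.0; compounds preincubated 15 min. Activity: Rhodamine110 release from 1.5 microM substrate over 15 min, room temperature, data fitted to 4-parameter Hill.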
Compound,Potency [1],Potency [2]
O=C(c1ccc(Cl)c([N+](=O)[O-])c1)N1CCN(c2ccccc2F)CC1,inactive,inactive
CC1(C)C[C@@H]2[C@H](C1)[C@@]1(C)C[C@]13C(O)OC[C@]3(O)[C@H]2O (some centres undefined),inactive,inactive
CC1(C)CC2C3=CCC4[C@@]5(C)CC[C@H](OC6OCC(O)C(OC7OC(CO)C(O)C(O)C7O)C6O)C(C)(C)C5CC[C@@]4(C)[C@]3(C)C[C@H](O)[C@@]2(CO)[C@H](OC(=O)c2ccccc2)C1 (some centres undefined),inactive,inactive
C/C(CO)=C1/CCC23COC(C2)C(O)(C(=O)O)CCC13 (centres undefined),inactive,inactive
CC1=C2CC(C)(C)CC2C(O)C2=C(C1)C(=O)OC2O (centres undefined),inactive,inactive
CCOC(=O)CSc1nc2c(sc3ccccc32)c(=O)n1CCCN1CCCC1,inactive,inactive
COC(=O)C1=CO[C@@H](O[C@@H]2O[C@H](CO)[C@@H](O)[C@H](O)[C@H]2O)[C@H]2[C@@H]1[C@H](O)C[C@]2(C)O,inactive,inactive
COc1cncc(C#Cc2ccccn2)c1,inactive,inactive
COc1ccc(Oc2c(Cl)cnn(C3c4ccccc4-c4ccccc43)c2=O)cc1,inactive,inactive
C/C=C/C=C/C=C/C(=O)N(C)C(C(=O)NC(C)C(=O)N1CCCC1C(N)=O)C(C)C (centres undefined),inactive,inactive
CO[C@@H]1[C@]2(O)C(=O)N3/C=C\C(C)(C)c4[nH]c5ccccc5c4/C=C\3C(=O)N2[C@]23[C@H](CO)C(C)(C)N2c2ccccc2[C@]13O,inactive,inactive
Nc1c(-c2ccccc2)nc(Cl)c2c(O)n[nH]c(=O)c12,inactive,inactive
